Assay outcomes: PubChem, Fisher Drug Discovery Resource Center
The sample as a whole holds a higher share of hits than the screen did.
mcGAS MS inh: blocks mouse cGAS cGAMP production | 130,000 compounds, 0.18% hits | Q8C6L5 | AID 1259397 | recombinant mouse cGAS, cGAMP by RapidFire MS | inhibition, % at 12.5 µM;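 active = inhibition of cGAS enzyme activity at or above 60%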;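 note: enzyme stimulated by 45 bp dsDNA with ATP and GTP substrates; cGAMP share of summed cGAMP plus half ATP and half GTP signals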
Target sequence (Q8C6L5 whole entry, looked up): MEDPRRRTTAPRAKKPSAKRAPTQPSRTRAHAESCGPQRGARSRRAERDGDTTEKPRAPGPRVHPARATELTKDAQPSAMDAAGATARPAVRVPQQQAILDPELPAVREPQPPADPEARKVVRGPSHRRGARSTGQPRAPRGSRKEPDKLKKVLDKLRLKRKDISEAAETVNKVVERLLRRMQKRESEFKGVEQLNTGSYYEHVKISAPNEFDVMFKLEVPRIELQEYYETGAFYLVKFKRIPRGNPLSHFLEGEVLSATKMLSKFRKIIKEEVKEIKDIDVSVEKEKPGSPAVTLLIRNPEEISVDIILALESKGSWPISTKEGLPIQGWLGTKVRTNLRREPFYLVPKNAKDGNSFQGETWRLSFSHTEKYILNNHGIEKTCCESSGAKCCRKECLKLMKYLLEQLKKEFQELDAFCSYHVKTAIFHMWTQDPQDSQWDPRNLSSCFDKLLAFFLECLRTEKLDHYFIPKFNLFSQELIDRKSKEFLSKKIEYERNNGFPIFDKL
Of the large screens only hits and unclear results are named; the others gave an inactive call; ! = repeats disagree.

Cc1ccc2nc(C)c(NC(=O)c3ccccc3Cl)c(=O)n2c1	none
COc1ccc(C=Cc2sc3ccccc3[n+]2CCCS(=O)(=O)O)cc1OCc1ccccc1	none
c1ccc2sc(C3CCCCN3Cc3cscn3)nc2c1 (stereo unspecified)	none
CCCOc1ccc(C(=O)N2CCC3(CC2)CNC(=O)C3)cc1Cl	none
O=c1c(O)c(-c2ccccc2)oc2cc(O)ccc12	none
Cc1cc(C)cc(CN2C(=O)NC3(CCOc4ccccc43)C2=O)c1 (stereo unspecified)	none
COCCN(Cc1ccccn1)CC1CCCN(C2Cc3ccccc3C2)C1 (stereo unspecified)	none
O=c1c(O[C@@H]2O[C@H](CO)[C@H](O)[C@H](O)[C@H]2O)c(-c2ccc(O)c(O)c2)oc2cc(O)cc(O)c12	none
CCOc1ccc(N=c2scc(-c3ccc4c(c3)NC(=O)CO4)n2C2CCCC2)cc1	none
N#Cc1cccc(S(=O)(=O)Nc2c(F)cccc2N2CCCC2)c1	none
Cc1nnc(NCCC23CC4CC(CC(C4)C2)C3)c(C#N)c1C	none
Cc1ccccc1N=Cc1c(C(F)(F)F)[nH]n(-c2nc3ccccc3s2)c1=O	mcGAS MS inh 68.9
O=C(Nc1cccc(F)c1)c1cnn(-c2ccccc2)c1C1CC1	none
CCOC(=O)Cn1nc(C)c(C)c(C#N)c1=O	none
CCNC(=S)NN=C(C)c1ccco1	none
CCCn1c(=O)n(CCC(=O)N2CCCn3ncnc32)c2ccccc21	none
CC1CC[C@@]2(OC1)O[C@H]1CC3C4CC[C@@H]5C[C@@H](O)CC[C@]5(C)C4CC[C@]3(C)[C@H]1[C@@H]2C (stereo partly specified)	none
O=C(NC1(c2ccc(F)cc2)CCCC1)c1cccs1	none
O=C(CSc1nnc(C2CC2)n1C1CC1)NCc1ccco1	none
CCN1CCN(c2cc(C(=O)NC3CC3)c3ccccc3n2)CC1	none
COc1ccc(-c2ccc(C(=O)N3CCCC3)o2)c2cccnc12	mcGAS MS inh 86
COc1ccccc1-c1ccc(C(=O)N2CCN(C)C(C)C2)cc1 (stereo unspecified)	none
N#Cc1cccc(NN=C2CCN(c3ccc(F)cc3)CC2)c1	mcGAS MS inh 89
CS(=O)(=O)c1nnnn1-c1ccccc1Cl	none
CC(C)c1cc(-c2nn3c(C4COc5ccccc5O4)nnc3s2)n[nH]1 (stereo unspecified)	mcGAS MS inh 70
CN(C)C(=O)C1CCCN1Cn1[nH]c(-c2ccccc2)nc1=S (stereo unspecified)	none
CCC(NC(=O)C1=NNC(=O)CC1)c1ncccc1C (stereo unspecified)	none
N#Cc1cccc(NC(=O)N2CCN(c3ccc(C#N)cc3F)CC2)c1	none
COC(=O)C=C1NC(=O)C(C)S1 (stereo unspecified)	none
COc1coc(C(=O)Nc2nc3ccccc3s2)cc1=O	none
N[n+]1cnn(CC(=O)c2ccccc2)c1	none
CCN(CC)Cc1ccccc1CNC(=O)c1nn(-c2ccccc2)c(=O)c2ccccc12	none
CCN(CC)C(=S)SSC(=S)N(CC)CC	mcGAS MS inh 76!
c1ccc(Cc2cc(C3CCN(Cc4cc5n(n4)CCNC5)CC3)n[nH]2)cc1	none
COc1cc(-c2ccc(NN=C3C=Cc4c(S(=O)(=O)O)cc(S(=O)(=O)O)c(N)c4C3=O)c(OC)c2)ccc1NN=C1C=Cc2c(S(=O)(=O)O)cc(S(=O)(=O)O)c(N)c2C1=O	mcGAS MS inh 98
CSC(=S)N/N=C(/C)c1ccncn1	none
Cc1ccc(CNC(=O)N2CCN(Cc3ccc4c(c3)OCO4)CC2)cc1	none
COc1ccc(OC)c(/C=C2\N=C(c3cccc(C)c3)OC2=O)c1	none
COc1ccc2nc3cc(Cl)ccc3c(Nc3cc(CN4CCCC4)c(O)c(CN4CCCC4)c3)c2n1	none
COc1ccccc1OC(C)(C)C(=O)N1CCN(C)C(C(=O)O)C1 (stereo unspecified)	mcGAS MS inh 81.9!
O=C(O)c1coc(CN(Cc2cccc(F)c2)Cc2ccco2)n1	none
COc1ccc2[nH]c(=O)c(CN3CCC(N4CCCC(O)C4)CC3)cc2c1 (stereo unspecified)	none
CC(=NOCc1nc2c3c4c(sc3ncn2n1)C(C)(C)NC(C)(C)C4)c1ccc(C)cc1	none
S=C(NCc1ccco1)NC1CCSc2ccccc21 (stereo unspecified)	none
Cc1noc(C)c1C(=O)Nc1cccc(OCC2CCCO2)c1 (stereo unspecified)	none
CC(=O)[C@]1(O)Cc2c(O)c3c(c(O)c2[C@@H](O[C@H]2C[C@H](N)[C@H](O)[C@H](C)O2)C1)C(=O)c1ccccc1C3=O	mcGAS MS inh 90
CC1Sc2ccccc2N(Cc2ccc(F)c(Cl)c2)C1=O (stereo unspecified)	none
O=C1NC(=S)N/C1=C\c1ccc([N+](=O)[O-])o1	none
CN(C)C(=O)CSc1nnc(-c2cccs2)n1C	none
CCCCC(C)n1[nH]c(=O)cc1N (stereo unspecified)	mcGAS MS inh 63
COc1ccc(C(C)NCC(O)COc2ccc(Cl)cc2Cl)cc1F (stereo unspecified)	none
CN1CCN(C2CCN(C(=O)c3ccccc3)CC2)CC1C(=O)O (stereo unspecified)	none
CCOC(=O)c1ccc(Nc2ncnc3c2nnn3C)cc1	none
O=C(c1ccc(N2CC(O)C2)nc1)N1CCCN(c2ncccn2)CC1	mcGAS MS inh 79.5
CCOC(=O)C1=C(C)NC(=O)C(C#N)C1c1ccc([N+](=O)[O-])cc1 (stereo unspecified)	none
O=C(CSCc1ccccc1)c1ccccc1Br	none
O=C(O)CC12CSc3[nH]c(=O)sc3C1c1ccccc1OC2=O (stereo unspecified)	none
COc1ccc(OCCCCOc2ccccc2[N+](=O)[O-])cc1	none
COCc1nnc(NC(=O)c2ncn[nH]2)s1	none
COC(=O)c1cc(-c2ccc(OC)cc2OC)nc2c1c(C)nn2C1CCS(=O)(=O)C1 (stereo unspecified)	none
CCCSCC(=O)Nc1c(C)c(C)nn1-c1ccc(C#N)cc1	none
Fc1ccccc1N1CCN(Cn2[nH]c(-c3ccccc3)nc2=S)CC1	none
Nc1c2ccccc2nc2ccccc12	mcGAS MS inh 78!
C=C(Br)CNC(=O)N1CCCN(C(=O)c2ccccc2Cl)CC1	none
COc1ccc(-c2ccc(NC(=O)C3CC3)nc2)c2cccnc12	none
O=C1CSC(=NNC(=S)NCc2ccco2)N1	mcGAS MS inh 83.2
Cc1cc(NC(=O)COC(=O)Cc2n[nH]c(=O)c3ccccc23)on1	none
COc1ccc(CCN(C)C(=O)CC2Cc3ccccc3C2)cc1OC	none
COc1cc(CN2CCC3(CCCN(CC4CCC4)C3)C2)ccc1F (stereo unspecified)	none
CCCCn1c(N)cc(=O)[nH]c1=O	none
CCc1noc(C(C)N2CCN(S(=O)(=O)c3c(C)c(C)c(C)c(C)c3C)CC2)n1 (stereo unspecified)	none
Cc1cccc2cc(CO)c(-c3ccc(S(C)(=O)=O)cc3)nc12	none
CCOc1ccc2nc3cc(N)ccc3c(N)c2c1	mcGAS MS inh 92!
Cc1noc(C)c1S(=O)(=O)N1CCC(C(=O)N(c2ccc3[nH]ccc3c2)C(C)CC(C)C)CC1 (stereo unspecified)	none
CCOC(=O)c1cccc2c1-c1ccccc1/C2=N/O	none
CC1CCC(CCC(=O)Nc2sccc2C(=O)NC2CC2)O1 (stereo unspecified)	none
COc1ncccc1NC(=O)NC1(c2ccc(Cl)cc2)CCC1	none
Cc1cc2nc3c(=O)[nH]c(=O)nc-3n(C)c2cc1C=O	mcGAS MS inh 91
Cc1ccc2c(c1)c(CNC(=O)C1CNCC(=O)N1)nn2C (stereo unspecified)	mcGAS MS inh 64
COC(=O)C(C)N(C(=O)c1cc(F)ccc1C)C1CC1 (stereo unspecified)	none
